Assay [1] relates to Plasmodium falciparum Sir2 (PF13_0152, Sir2A). Kind of assay: Plasmodium falciparum Sir2A binding compounds – biochemical, small-molecule microarray, 635 nm fluorescence, primary screen (AID 1098).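 Note: score merges spot fluorescence intensity with its signal-to-noise ratio.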 Particulars: fluorescence 635 nm, higher = more signal.
Assay [2] in a line: probe aDKK1 binding to arrayed compounds – biochemical, biotinylated probe, 635/667 nm fluorescence, primary screen (AID 1099).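 Note: score merges 667nm spot fluorescence with signal to noise across triplicate slides.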 Particulars: higher = more signal; small-molecule microarray, probe aDKK1, fluorescence unless noted.
Assay [3] can be described thus: probe aCHRDL2 binding to arrayed compounds – biochemical, biotinylated probe, 635/667 nm fluorescence, primary screen (AID 1100). Particulars: higher = more signal; small-molecule microarray, probe aCHRDL2, fluorescence unless noted.
A short description of assay [4]: change in splice reporter luminescence, either direction, cell-based, HEK293, spliceosome inhibition project, primary screen (AID 1101).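 Note: HEK293 cells carrying a splicing-competent luciferase reporter gene; test concentration not given here.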 The following applies: HEK293 splicing luciferase reporter, 24 h; higher = more signal, called active from +8 up or from −8 down unless noted. On the technique in general: Reporter assays use an easily measured gene product as a stand-in for the process of interest.

Assay [5] has as its target Fibroblast growth factor 10 (Homo sapiens) (UniProt O15520). Kind of assay: compounds binding fibroblast growth factor 10 – biochemical, small-molecule microarray, 635 nm fluorescence, primary screen (AID 1102). The following applies: FGF10 binding, fluorescence 635 nm, higher = more signal.
Assay [6] has as its system glycogen synthase kinase-3 (GSK3A per assay name; protocol says GSK3B). Kind of assay: compounds binding glycogen synthase kinase-3 – biochemical, small-molecule microarray, 635 nm fluorescence, GSK3A, primary screen (AID 1103). Note: the record names both GSK3A and GSK3B. Particulars: fluorescence 635 nm, higher = more signal.
For assay [7], the target named is Epidermal growth factor receptor (Homo sapiens) (UniProt P00533). Kind of assay: compounds binding epidermal growth factor receptor – biochemical, small-molecule microarray, 635 nm fluorescence, primary screen (AID 1104).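 Note: score merges 667 nm emission intensity with spot signal to noise over triplicate slides.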 Particulars: EGFR binding, higher = more signal.
In assay [8] the target is Follistatin-related protein 3 (Homo sapiens) (UniProt O95633). Kind of assay: compounds binding follistatin-related protein 3 – biochemical, small-molecule microarray, 635 nm fluorescence, primary screen (AID 1105).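 Note: score merges emission near 667 nm and signal to noise per printed spot across three slides.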 The following applies: FSTL3 binding, higher = more signal.
In assay [9] the target is Dickkopf-related protein 1 (Homo sapiens) (UniProt O94907). Kind of assay: small molecules binding DKK1 protein – biochemical, small-molecule microarray, 635 nm fluorescence scan, primary screen (AID 1106).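 Note: score merges emission near 667 nm with signal to noise over three replicate slides.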 The following applies: higher = more signal.
Assay [10] has as its system Inhibin beta A chain (activin A). Kind of assay: small molecules binding activin A – biochemical, small-molecule microarray, 635 nm fluorescence scan, primary screen (AID 1107).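 Note: mouse activin A protein probed at 4.33 µg/mL on printed slides; score merges bound-protein fluorescence near 667 nm with spot signal-to-noise.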 The following applies: INHBA, higher = more signal.
The subject of assay [11] is Human papillomavirus type 1a protein E7 (residues 44-93). Kind of assay: small molecules binding HPV E7 44-93 – biochemical, small-molecule microarray, residues 44-93, 635 nm fluorescence, primary screen (AID 1108).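 Note: E7 fragment applied at 1 µg/mL in TBST for 1 h at 4 C; score combines spot fluorescence with its signal to noise ratio.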 The following applies: fluorescence 635 nm, higher = more signal.
Assay [12] can be described thus: hepatitis C replication reporter changes, two-sided – Huh7 cells, luciferase reporter, HCV replication inhibitor project, primary screen (AID 1109).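 Note: huh7 hepatoma cells harbouring a luciferase neomycin HCV replicon reporter; luciferase luminescence as measure of HCV replicon replication; test concentration not given here.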 The following applies: Huh7 HCV replicon luciferase reporter, 48 h; higher = more signal.
The target of assay [13] is Left-right determination factor 2 (Homo sapiens) (UniProt O00292). Kind of assay: small molecules binding LEFTY2 protein – biochemical, small-molecule microarray, 635 nm fluorescence scan, primary screen (AID 1110). The following applies: higher = more signal.
For assay [14], the target named is Calmodulin-1 (Homo sapiens) (UniProt P0DP23). Kind of assay: small molecules binding calmodulin-1 with EGTA – biochemical, small-molecule microarray, Cy5-labelled CALM1, profiling panel (AID 1111).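 Note: labelled calmodulin applied in Tris saline Tween buffer holding calcium plus EGTA and DTT.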 The following applies: Cy5-CALM1 binding fluorescence, higher = more signal.
For assay [15] the target is unchanged. Kind of assay: small molecules binding Ca-loaded calmodulin-1 – biochemical, small-molecule microarray, Cy5-labelled CALM1, plus calcium, artefact control for SMM control-protein annotation, profiling panel (AID 1112).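 Note: score merges spot fluorescence with signal to noise from triplicate slides.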 The following applies: Cy5-CALM1 binding fluorescence, higher = more signal.
Assay [16] is described as follows: probe aWnt5a binding to arrayed compounds – biochemical, biotinylated probe, 635/667 nm fluorescence, primary screen (AID 1113).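 Note: score merges 667 nm fluorescence intensity with signal-to-noise per printed feature.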 Particulars: higher = more signal; small-molecule microarray, probe aWnt5a, fluorescence unless noted.
A short description of assay [17]: probe aShh binding to arrayed compounds – biochemical, biotinylated probe, 635/667 nm fluorescence, primary screen (AID 1114).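 Note: probe is biotin-labelled aShh protein from a stem cell growth factor screen; measures binding of labelled protein to compounds printed on the slide; score merges feature fluorescence at 667 nm with signal-to-noise.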 Particulars: higher = more signal; small-molecule microarray, probe aShh, fluorescence unless noted.
Assay [18] is described as follows: probe aNog binding to arrayed compounds – biochemical, biotinylated probe, 635/667 nm fluorescence, primary screen (AID 1115).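 Note: probe is biotinylated aNog protein used at 0.15 µg/mL for 1 h at 4 C; z-score combines 667 nm fluorescence of each spot with its signal to noise.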 The following applies: higher = more signal; small-molecule microarray, probe aNog, fluorescence unless noted.
Assay [19] addresses Torsin-1A-interacting protein 1 (Homo sapiens) (UniProt Q5JTV8). Kind of assay: compound microarray binding of lysate hLAP1 – cell lysate, small-molecule microarray, COS7 lysate, 635/667 nm fluorescence, primary screen (AID 1116). The following applies: 635 nm fluorescence, higher = more signal.
Assay [20] concerns the target Alpha-bungarotoxin (Bungarus multicinctus) (UniProt P60615). Kind of assay: compounds binding labelled alpha-BTX control protein – biochemical, small-molecule microarray, Alexa647 label, 635/667 nm fluorescence, artefact control for SMM control protein annotation, profiling panel (AID 1117). Particulars: alpha-BTX-A647 binding fluorescence, higher = more signal.

Active and inactive are the calls of the source.

Alpha-bungarotoxin (Bungarus multicinctus), sequence (P60615 whole entry, looked up): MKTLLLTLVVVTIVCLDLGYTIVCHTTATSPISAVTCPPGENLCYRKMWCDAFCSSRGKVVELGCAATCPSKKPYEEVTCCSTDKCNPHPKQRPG
Left-right determination factor 2 (Homo sapiens), sequence (O00292 whole entry, looked up): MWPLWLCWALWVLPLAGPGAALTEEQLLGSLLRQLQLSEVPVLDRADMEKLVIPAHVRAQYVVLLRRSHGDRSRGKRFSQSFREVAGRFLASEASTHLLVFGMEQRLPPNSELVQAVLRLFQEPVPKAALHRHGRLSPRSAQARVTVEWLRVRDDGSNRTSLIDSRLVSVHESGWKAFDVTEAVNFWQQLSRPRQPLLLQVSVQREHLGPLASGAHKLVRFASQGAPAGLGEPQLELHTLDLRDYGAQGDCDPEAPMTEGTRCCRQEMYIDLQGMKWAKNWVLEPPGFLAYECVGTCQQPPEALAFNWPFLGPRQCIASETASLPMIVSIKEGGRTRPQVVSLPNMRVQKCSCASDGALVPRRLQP
Epidermal growth factor receptor (Homo sapiens), sequence (P00533 whole entry, looked up): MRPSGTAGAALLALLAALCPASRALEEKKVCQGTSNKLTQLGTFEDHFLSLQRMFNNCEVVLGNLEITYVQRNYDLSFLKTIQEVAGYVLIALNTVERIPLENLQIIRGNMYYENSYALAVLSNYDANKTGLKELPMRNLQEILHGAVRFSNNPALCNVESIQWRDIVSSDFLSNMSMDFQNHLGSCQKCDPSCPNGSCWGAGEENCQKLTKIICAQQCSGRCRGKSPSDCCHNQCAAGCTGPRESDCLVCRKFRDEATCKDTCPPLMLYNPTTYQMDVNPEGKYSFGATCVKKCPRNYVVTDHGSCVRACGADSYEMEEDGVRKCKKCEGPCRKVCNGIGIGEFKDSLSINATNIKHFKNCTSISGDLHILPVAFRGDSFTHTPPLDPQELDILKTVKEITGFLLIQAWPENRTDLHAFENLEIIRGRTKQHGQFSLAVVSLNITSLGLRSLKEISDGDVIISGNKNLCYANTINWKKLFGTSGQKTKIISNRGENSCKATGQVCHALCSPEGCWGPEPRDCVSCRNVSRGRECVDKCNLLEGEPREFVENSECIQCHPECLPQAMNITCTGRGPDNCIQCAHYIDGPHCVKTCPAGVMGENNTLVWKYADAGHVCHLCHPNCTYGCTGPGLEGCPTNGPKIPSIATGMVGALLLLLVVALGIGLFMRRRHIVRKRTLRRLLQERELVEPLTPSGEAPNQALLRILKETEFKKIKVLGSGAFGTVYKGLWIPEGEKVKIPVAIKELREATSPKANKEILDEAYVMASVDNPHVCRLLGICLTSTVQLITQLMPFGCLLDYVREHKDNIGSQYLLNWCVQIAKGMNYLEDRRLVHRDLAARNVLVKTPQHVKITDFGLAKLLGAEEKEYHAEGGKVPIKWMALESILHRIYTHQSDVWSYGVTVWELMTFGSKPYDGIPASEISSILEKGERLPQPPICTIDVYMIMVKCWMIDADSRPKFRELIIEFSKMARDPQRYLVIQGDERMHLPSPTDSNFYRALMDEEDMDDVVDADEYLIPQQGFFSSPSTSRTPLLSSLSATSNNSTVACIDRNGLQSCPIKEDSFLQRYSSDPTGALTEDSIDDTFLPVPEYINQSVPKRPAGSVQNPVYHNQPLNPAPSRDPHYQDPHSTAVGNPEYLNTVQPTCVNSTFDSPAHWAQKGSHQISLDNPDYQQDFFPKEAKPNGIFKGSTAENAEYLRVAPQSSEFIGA
Fibroblast growth factor 10 (Homo sapiens), sequence (O15520 whole entry, looked up): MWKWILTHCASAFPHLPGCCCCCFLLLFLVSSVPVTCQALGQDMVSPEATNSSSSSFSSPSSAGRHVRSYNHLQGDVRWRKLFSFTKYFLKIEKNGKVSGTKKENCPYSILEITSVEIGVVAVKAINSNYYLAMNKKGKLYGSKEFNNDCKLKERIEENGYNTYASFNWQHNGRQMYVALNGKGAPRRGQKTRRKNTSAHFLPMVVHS
Dickkopf-related protein 1 (Homo sapiens), sequence (O94907 whole entry, looked up): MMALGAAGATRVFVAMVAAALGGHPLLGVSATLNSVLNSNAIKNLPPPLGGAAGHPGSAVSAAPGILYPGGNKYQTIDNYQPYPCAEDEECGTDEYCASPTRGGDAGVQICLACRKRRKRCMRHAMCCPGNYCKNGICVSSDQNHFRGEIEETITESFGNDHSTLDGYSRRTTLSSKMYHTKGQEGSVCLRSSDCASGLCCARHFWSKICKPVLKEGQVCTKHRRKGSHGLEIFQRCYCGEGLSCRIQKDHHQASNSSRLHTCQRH
Follistatin-related protein 3 (Homo sapiens), sequence (O95633 whole entry, looked up): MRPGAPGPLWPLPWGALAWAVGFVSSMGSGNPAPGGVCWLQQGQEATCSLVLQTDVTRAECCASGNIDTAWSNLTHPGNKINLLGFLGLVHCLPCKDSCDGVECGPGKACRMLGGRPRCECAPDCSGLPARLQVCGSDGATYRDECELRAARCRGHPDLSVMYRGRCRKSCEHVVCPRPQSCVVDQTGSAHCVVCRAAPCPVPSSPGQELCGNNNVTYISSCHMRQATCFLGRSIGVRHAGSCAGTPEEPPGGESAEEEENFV
Torsin-1A-interacting protein 1 (Homo sapiens), sequence (Q5JTV8 whole entry, looked up): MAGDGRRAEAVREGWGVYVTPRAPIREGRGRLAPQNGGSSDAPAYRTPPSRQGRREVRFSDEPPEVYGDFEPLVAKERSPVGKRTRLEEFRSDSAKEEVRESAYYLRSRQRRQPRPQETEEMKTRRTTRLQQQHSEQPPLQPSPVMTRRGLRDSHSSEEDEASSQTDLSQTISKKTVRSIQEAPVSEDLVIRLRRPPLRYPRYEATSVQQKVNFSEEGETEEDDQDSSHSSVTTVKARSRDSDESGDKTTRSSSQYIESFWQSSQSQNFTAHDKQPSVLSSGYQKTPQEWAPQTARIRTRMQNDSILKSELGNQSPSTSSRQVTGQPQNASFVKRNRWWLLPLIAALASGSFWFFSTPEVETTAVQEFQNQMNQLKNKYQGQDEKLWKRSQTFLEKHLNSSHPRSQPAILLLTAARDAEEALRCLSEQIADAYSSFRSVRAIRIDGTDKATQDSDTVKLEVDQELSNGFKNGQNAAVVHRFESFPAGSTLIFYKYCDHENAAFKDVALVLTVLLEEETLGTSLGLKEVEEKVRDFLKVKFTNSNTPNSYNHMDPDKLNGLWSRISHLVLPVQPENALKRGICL

As for `COC(=O)[C@@]1(Cc2ccccc2)[C@H]2c3cc(C(=O)N(C)C)n(C)c3C[C@H]2CN1C(=O)c1ccccc1`, the composite z-score in [1] was 1.5; in [2], -0.0842; in assay [3] it was 0.836; in assay [5] it was 0.358; in assay [6] it was -0.214; in [7] it was 0.0444. Also, the composite z-score in assay [8] was -0.443; in assay [9] it was -0.631; in [10] it was 1.09; in assay [11], -1.91; in assay [13], -0.611; in assay [14] it was 1.96. In addition, the composite z-score in [15] is 0.514; in [16] it was -0.107; in assay [17], 0.214; in assay [18], 1.65; in assay [19] it was 2.25; in [20], 0.0882. The z-score in assay [4] is -0.806 (inactive); in assay [12], -1.42.
Regarding `COC(=O)C1(C)C=C2C(=C(C)C(=O)C2C)CN1` (stereo unspecified), the composite z-score in [1] was -0.656; in [2], 0.859; in assay [3], 0.944; in [5], -0.618; in assay [6], -0.623; in assay [7], -0.885. Moreover, the composite z-score in assay [8] was -0.729; in [9], -0.706; in assay [10], 1.11; in [11], -0.131; in assay [13] it was -0.412; in assay [14], -0.423. In addition, the composite z-score is 0.0902 in assay [15]; -0.113 in [16]; 0.381 in [17]; 1.48 in [18]; 1.18 in assay [19]; -0.313 in assay [20]. For the same compound, the z-score is 0.522 (inactive) in assay [4] and -0.0365 in assay [12].
With `CCCc1cc2c(n1Cc1ccc(C)cc1)C(C)C1CN(C(=O)c3ccccc3)C(C)(C(=O)OC)C21` (stereo unspecified), the composite z-score in assay [1] is -0.232; in assay [2], 1.69; in [3] it was 1.46; in assay [5], 1.15; in [6], 0.0952; in [7] it was 0.234. The composite z-score in assay [8] was 1.12; in assay [9], -0.0627; in assay [10], 1.28; in assay [11], 0.294; in assay [13] it was -0.472; in assay [14] it was 2.63. In addition, the composite z-score in assay [15] stood at 1.31; in [16] it was 0.417; in [17], 0.769; in assay [18], 1; in assay [19], 2.25; in assay [20], 1.9. The z-score in [4] was -3.92 (inactive); in assay [12] it was -1.33.
Turning to `CCCC[C@@H]1C[C@H]1[C@@H](NP(=O)(c1ccccc1)c1ccccc1)c1ccc(Cl)cc1`, the composite z-score was -0.168 in assay [1]; 0.294 in assay [2]; 0.988 in assay [3]; -0.668 in assay [5]; -0.924 in [6]; -1.5 in [7]. Moreover, the composite z-score in [8] was -1.57; in [9], -0.818; in [10] it was 1.18; in assay [11] it was -1.21; in assay [13], -1.67; in assay [14], 1.14. The composite z-score is 1.32 in assay [15]; 0.0403 in assay [16]; 0.254 in assay [17]; 0.633 in assay [18]; -0.314 in assay [19]; -0.0059 in assay [20]. Also, the z-score in [4] was -3.54 (inactive); in [12] it was -0.657.
`COC(=O)[C@H]1C(=O)c2ccccc2O[C@@](C(=O)OC)(c2ccccc2)[C@@H]1c1ccccc1`: the composite z-score is 0.118 in assay [1]; -0.246 in [2]; -0.354 in assay [3]; 0.232 in assay [5]; -0.831 in [6]; 0.0442 in assay [7]. Further, the composite z-score is -0.27 in assay [8]; 0.435 in assay [9]; 0.315 in [10]; -0.853 in assay [11]; 0.104 in [13]; -0.558 in [14]. Further, the composite z-score in [15] was -0.268; in assay [16], -0.0519; in assay [17], -0.352; in assay [18], -0.367; in assay [19] it was -0.271; in assay [20], -0.579. Also, the z-score in [4] is -0.959 (inactive); in [12] it was -0.424.
As for `COc1cc2c(cc1O)C=[N+](C)CC2`, the composite z-score in [1] is 0.136; in assay [2], 0.148; in assay [3] it was -0.0058; in [5], 0.668; in [6], -0.11; in [7] it was -0.414. Besides, the composite z-score in assay [8] was 0.137; in assay [9] it was -0.14; in [10], 1.35; in assay [11], -2.1; in assay [13], -0.0898; in assay [14], -0.683. In addition, the composite z-score in assay [15] was -0.399; in [16] it was -0.15; in assay [17] it was -0.138; in [18] it was -0.436; in [19], -0.347; in assay [20], -0.596. The z-score in assay [4] was 0.131 (inactive); in assay [12], -0.0523.
For `C=C1C=C(Br)C2(OCCCO2)[C@H]2OC12` (stereo partly specified), the composite z-score in assay [20] is -0.206.
With `OCc1ccc(C2=CC(C3CC3)N(Cc3sc4ccccc4c3Cl)CC2)cc1` (stereo unspecified), the composite z-score was 1 in assay [1]; 0.0931 in [2]; 0.274 in [3]; 0.458 in assay [5]; 0.979 in [6]; 0.417 in [7]. Besides, the composite z-score in [8] amounted to 0.48; in assay [9], 0.8; in [10] it was 1.04; in assay [11], 0.794; in assay [13], 0.401; in assay [14], 0.0976. The composite z-score is -0.481 in assay [15]; -0.103 in assay [16]; -0.0146 in assay [17]; -0.0662 in assay [18]; 0.781 in assay [19]; 1.44 in assay [20]. For the same compound, the z-score in assay [4] is -0.747 (inactive); in [12], -1.68.
`C=C(CC1(C(C)NP(=O)(c2ccccc2)c2ccccc2)CC1)c1ccccc1` (stereo unspecified): the composite z-score is 0.742 in [1]; 0.364 in [2]; 0.803 in assay [3]; 0.623 in [5]; 0.0363 in assay [6]; -0.636 in assay [7]. Also, the composite z-score in [8] was -0.0868; in assay [9], -0.237; in assay [10], 0.853; in assay [11] it was 1.48; in [13] it was -0.867; in assay [14], 0.962. Besides, the composite z-score in assay [15] was found to be 0.945; in assay [16], 0.23; in assay [17] it was 0.128; in [18], 0.804; in [19], 1.32; in assay [20], 0.468. For the same compound, the z-score is -4.59 (inactive) in assay [4] and -1.52 in assay [12].

Values taken from PubChem BioAssay.
